# EP2 modulator – EP2 receptor (human) modulation; AID 940; EP2-expressing cells, cAMP HTRF FRET, PGE2 co-stimulation; induction, % at 25 µM; 260,000 tested, 0.83% active;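 active = compounds whose cAMP rise, as percent of the full-agonist control response, exceeds 60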;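 also: rat C6 glioma line stably carrying human EP2 under a CMV promoter; the protocol text gives 20 µM as final concentration; 100% = response of wells given 1 µM PGE2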
# EP2 antag – inhibitors of human EP2 prostaglandin E2 receptor; P43116; C6 glioma cells expressing human EP2, cAMP TR-FRET; cells stimulated with saturating PGE2; inhibition, % at 25 µM; 260,000 tested, 0.52% active;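 active = percent inhibition above 40 after rounding to a whole number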;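 also: rat C6 glioma host cells with rolipram phosphodiesterase inhibitor present; the protocol text gives 20 µM as final concentration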
# PERK inh – human PERK inhibition, primary cell-based screen. Q9NZJ5. 220,000 tested, 0.17% active. CHO PERK-DD fusion, SEAP luminescence translation reporter. inhibition, % at 5.6 µM. AID 1416;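 active = inhibition above the mean inhibition of all tested compounds plus 3 SD, set separately per screening campaign, cut at about 2.9% in these data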;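 also: PERK kinase domain activated by AP20187 dimerizer at 100 nM; 0% = DMSO with dimerizer and 100% = rapamycin at 8.4 µM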
# eIF4E-4G inh – inhibitors of eIF4E and eIF4G interaction in translation initiation. P63073+Q04637. TR-FRET eIF4E-eIF4GI(517-606) binding, 2 h. AID 782. inhibition, % at 21.7 µM. 220,000 tested, 0.37% active;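 active = inhibition above about 30%, limit read from the data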;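 also: 0% = full FRET control wells and 100% = background wells lacking eIF4GI fragment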
# Target sequence (P63073 whole entry, looked up, the tested form may be a part): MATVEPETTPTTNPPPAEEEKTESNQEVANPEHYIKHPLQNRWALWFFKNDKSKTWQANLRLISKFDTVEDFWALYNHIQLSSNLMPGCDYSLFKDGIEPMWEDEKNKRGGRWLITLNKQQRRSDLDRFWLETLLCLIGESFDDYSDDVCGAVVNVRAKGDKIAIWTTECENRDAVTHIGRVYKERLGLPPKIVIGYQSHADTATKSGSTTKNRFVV
# Target sequence (Q04637 whole entry, looked up, the tested form may be a part): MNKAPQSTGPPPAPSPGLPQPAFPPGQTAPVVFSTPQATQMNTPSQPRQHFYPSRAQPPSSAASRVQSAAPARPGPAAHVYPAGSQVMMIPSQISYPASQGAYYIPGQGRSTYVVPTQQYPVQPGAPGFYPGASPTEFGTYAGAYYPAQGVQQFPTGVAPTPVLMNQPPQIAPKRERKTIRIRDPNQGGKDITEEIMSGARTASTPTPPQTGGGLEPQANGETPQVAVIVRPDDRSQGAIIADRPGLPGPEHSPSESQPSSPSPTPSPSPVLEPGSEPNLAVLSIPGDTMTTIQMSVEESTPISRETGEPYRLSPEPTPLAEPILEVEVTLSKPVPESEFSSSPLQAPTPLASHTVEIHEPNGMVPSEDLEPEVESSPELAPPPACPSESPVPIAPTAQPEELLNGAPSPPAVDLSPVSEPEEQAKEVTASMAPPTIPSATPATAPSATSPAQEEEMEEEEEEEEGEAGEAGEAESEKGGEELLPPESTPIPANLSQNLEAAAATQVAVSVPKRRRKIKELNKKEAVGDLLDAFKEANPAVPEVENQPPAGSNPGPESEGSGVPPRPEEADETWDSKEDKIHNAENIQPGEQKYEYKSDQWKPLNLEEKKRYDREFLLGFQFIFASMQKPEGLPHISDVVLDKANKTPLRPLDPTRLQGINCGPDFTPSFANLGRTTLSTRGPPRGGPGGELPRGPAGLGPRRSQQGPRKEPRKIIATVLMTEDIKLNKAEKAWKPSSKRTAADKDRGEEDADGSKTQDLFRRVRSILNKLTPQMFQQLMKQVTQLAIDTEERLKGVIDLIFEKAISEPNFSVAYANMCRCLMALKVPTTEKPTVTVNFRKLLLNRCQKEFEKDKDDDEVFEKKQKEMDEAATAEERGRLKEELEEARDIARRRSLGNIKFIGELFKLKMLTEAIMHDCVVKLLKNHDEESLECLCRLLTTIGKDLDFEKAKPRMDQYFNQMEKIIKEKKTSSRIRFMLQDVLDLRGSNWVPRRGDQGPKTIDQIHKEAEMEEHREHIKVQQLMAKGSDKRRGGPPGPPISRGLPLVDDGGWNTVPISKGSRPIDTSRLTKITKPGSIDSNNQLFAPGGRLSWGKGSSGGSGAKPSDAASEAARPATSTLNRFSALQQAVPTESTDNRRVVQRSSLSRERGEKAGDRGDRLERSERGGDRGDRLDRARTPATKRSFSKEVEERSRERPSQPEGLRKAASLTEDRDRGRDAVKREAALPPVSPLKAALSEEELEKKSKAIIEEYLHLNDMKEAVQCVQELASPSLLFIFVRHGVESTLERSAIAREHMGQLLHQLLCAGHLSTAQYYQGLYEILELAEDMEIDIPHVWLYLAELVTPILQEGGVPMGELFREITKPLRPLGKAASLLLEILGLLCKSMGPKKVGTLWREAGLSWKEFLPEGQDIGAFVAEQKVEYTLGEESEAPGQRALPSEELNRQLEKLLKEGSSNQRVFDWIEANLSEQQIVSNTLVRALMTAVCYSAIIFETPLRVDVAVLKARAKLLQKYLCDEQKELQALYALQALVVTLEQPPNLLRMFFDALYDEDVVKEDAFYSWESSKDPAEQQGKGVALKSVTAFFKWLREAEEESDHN
# EP2 cAMP induct – EP2 receptor cAMP induction, counter-screens negative; 1,300 tested, 47% active; AID 1080; C6 glioma EP2 cells, cAMP HTRF induction; plus low (about EC15) PGE2 agonist; shares compounds with EP2 modulator; calls only at 20 µM (by protocol);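 active = cAMP induction above 50% in the main assay while under 30% in all four parallel counter assays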;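 also: rat C6 glioma cells stably expressing human EP2 receptor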
# The depositor's hits bear a star; i = inactive; / = no result given; + = active, no number; ! = a repeat was not active. In the library only some 1.8% were active in any assay of this set; here they are far more common.
SMILES,EP2 modulator,EP2 antag,PERK inh,eIF4E-4G inh,EP2 cAMP induct
CCCc1nn(CC(=O)N(Cc2ccncc2)C2CC2)c(=O)c2cc3ccsc3n12,-23,/,/,/,/
C/C=C/Cn1c(SCc2ccc(C)cc2)nc2c1c(=O)[nH]c(=O)n2C,86*!,16,0,-7,+
CCOC(=O)CSc1nnc2n(C3CCCCC3)c(=O)c3c4c(sc3n12)CCCC4,66*,6,0,-4,i
O=C(NC1CCCCC1)C(c1ccncc1)N(C(=O)Cc1cccs1)c1ccc(F)cc1 (centres undefined),-16,9,/,/,/
CC(C)(C)N(Cc1ccccc1)C(=O)c1ccc(Br)o1,63*,5,0,-5,i
Cc1ccc(S(=O)(=O)N(CC(=O)N=Nc2c(O)[nH]c3ccccc23)c2ccc(C)c(C)c2)cc1,67*,10,-1,-1,+
CC(=O)c1ccc(-n2c(C)ccc2-c2ccccc2)cc1,90*,4,0,-1,+
COc1ccc(C2=NN(C(=O)c3cccs3)C(O)(C(F)(F)F)C2)cc1 (centres undefined),98*,3,0,1,+
Nc1nnc(-c2ccncc2)s1,20,11,1,3,/
COc1cnc(N(C)C)nc1Sc1cccc(Cl)c1,76*,11,1,-2,+
COc1ccc2sc(NC(=O)c3cccc4ccccc34)nc2c1,-76,9,/,/,/
CN(c1ccccc1)c1nc(N2CCCC2)nc(-n2ccnc2)n1,82*,13,-1,6,+
Cc1ccc(CN2C(=O)/C(=C\c3ccc(C(=O)NCc4cccnc4)cc3)Oc3ccccc32)cc1,85*,13,1,4,+
N#C/C(=C/c1ccncc1)c1nc2ccccc2s1,-97,9,0,-6,/
C=CCc1cccc(/C=N/c2ncccc2O)c1O,43,9,-1,-1,/
Cc1ccc(Cc2cnc(NC(=O)C3=NCCN3)s2)cc1Cl,15,9,/,/,/
CCN(CC)CCCNC(=S)N(CCN(C)C)Cc1cc2c(C)cc(C)cc2[nH]c1=O,-22,6,/,/,/
COC(=O)c1c(NC(=O)c2ccc3c(c2)OCO3)sc(C(=O)NC2CCCCC2)c1C,-6,13,/,/,/
CCCCC(=O)Nc1sc2c(c1C(=O)OCC)CCC(C=O)=C2Cl,63*,5,0,-15,+
CC(=O)c1cccc(NC(=O)c2cc(C(C)C)on2)c1,-1,10,0,-4,/
O=C(Cn1nc(-c2ccc3c(c2)OCCO3)ccc1=O)Nc1ccc(NC(=O)c2ccccn2)cc1,-19,8,/,/,/
Brc1ccc(Cn2c(-c3cncs3)nc3ccccc32)cc1,70*,2,0,-1,i
COc1cc(-c2nn3c(C4CCCCC4)nnc3s2)cc(OC)c1OC,-1,3,0,/,/
O=C(c1ccco1)N(Cc1cccc([N+](=O)[O-])c1)c1ccc(Br)cc1,66*,2,1,7,+
COc1ccc2nc(N=Nc3ccc(N(C)C)cc3)sc2c1,4,/,2,-9,/
SMILES,EP2 modulator,EP2 antag,PERK inh,eIF4E-4G inh,EP2 cAMP induct
CCn1c(CNc2ccc(OC)cc2)nnc1SCCN1CCCCC1,-19,13,/,/,/
NC(=O)c1ccc(C(=O)N2C3CCC2CC(c2ccc(F)cc2)C3)c(F)c1 (centres undefined),-56,/,/,/,/
C=CCc1cccc(/C=N/c2nc3ccccc3n2CC)c1O,84*,2,0,1,i
Cc1cccc(C(=O)c2cnc3ccccc3c2-c2ccccc2)c1,90*,8,-1,-6,+
CC(=O)NC(Cc1cccc2ccccc12)C(=O)N1CCN(C(=O)c2ccc(Cl)cc2)CC1 (centres undefined),-36,13,/,/,/
Cn1c(=O)[nH]c(=O)c2c1nc(NCc1ccco1)n2CCOc1ccccc1,3,0,/,/,/
COc1cc(/C=C/c2nc(O)c([N+](=O)[O-])c(=O)[nH]2)ccc1OC(C)C,-13,7,/,/,/
CCc1ccc2[nH]c(=O)c(CN(Cc3nnnn3C3CCCC3)C3CCCCC3)cc2c1,74*!,12,1,/,+
COc1ccc2ccc(=O)oc2c1CC=C(C)C,67*!,9,1,4,+
CS(=O)(=O)N1CCC(C(=O)NC2CC2)CC1,6,5,/,/,/
COc1ccc(C(=O)c2ccccc2)c(O)c1,41,3,1,4,+
CC(=O)n1c2ccccc2c2ccccc21,44,3,1,4,/
CCOC(=O)C(C)Sc1ncc(OC)c(Sc2ccc(Cl)cc2)n1 (centres undefined),68*,2,0,1,+
CCc1cc2cc(C)cc(C)c2nc1SCC(=O)N1CCCC1,82*,9,0,-2,i
CCN(CC)P(=O)(Nc1ccccc1Br)c1ccc(N(C)C)cc1NC(=O)c1ccco1 (centres undefined),66*,5,1,-4,i
COC(=O)C1=C(C)NC(=S)N(C(C)=O)C1c1ccc(OC)cc1 (centres undefined),9,9,/,/,/
CCOC(=O)Nc1sc2c(c1C(N)=O)CCC(C)C2 (centres undefined),4,11,1,-2,/
O=C(O)CSc1cc(-c2ccccc2)nc2ccccc12,67*,12,/,/,i
CC(=O)CSc1ncnc2sc3c(c12)CCC(C)C3 (centres undefined),61*,5,1,-2,i
O=C1CCN(C(=O)c2cccs2)c2ccccc21,26,9,1,5,/
COc1ccc(NS(=O)(=O)c2ccc(N3CCOCC3)c(NC(=O)c3ccccc3Cl)c2)cc1,20,10,-1,2,/
COc1ccc(C2CC(=O)C(C=NCCN3CCN(C(=S)Nc4ccccc4)CC3)=C(O)C2)cc1 (centres undefined),-37,7,0,-2,/
O=c1c2ccccc2c(-c2ccccc2)nn1-c1ccc(Cl)c(Cl)c1,70*,7,1,3,i
COc1cccc2[nH]c3c(N4CCC(C)CC4)ncnc3c12,80*,6,-1,-20,+
NC(=NCCC[C@H](N)C(=O)O)NO,26,12,/,/,/
SMILES,EP2 modulator,EP2 antag,PERK inh,eIF4E-4G inh,EP2 cAMP induct
CCCC(=O)C1=C(O)C(C(=O)OC)C(C)(C)CC1=Nc1cccc2ccccc12 (centres undefined),78*,12,-1,-3,+
O=C(O)C1C2C=CC(C2)C1C(=O)NCCN1CCOCC1 (centres undefined),21,9,/,/,/
Cn1c(=O)c2c(SC3CCCC3)nc(C3CC3)nc2n(C)c1=O,79*,11,1,-2,+
Cc1nn(C)cc1S(=O)(=O)NCc1cnc2ccccc2c1,-36,6,/,/,/
Nc1c(C(=O)O)sc2nc(-c3ccccc3)c3c(c12)CCCC3,22,9,1,2,/
CN(Cc1cccs1)c1nc(-c2cccnc2)nc2ccccc12,74*,4,0,3,+

# Source: PubChem (several laboratories)
